In the library only some 12% were active in any assay of this set; here they are far more common.
Shiga toxin inh = A qHTS for Small Molecule Inhibitors of Shiga Toxin; Vero cells, Shiga toxin protein synthesis inhibition reporter; inhibition, % at 38.7 µM; 9.2% of 290,000 active; in the data active means inhibition mostly above about 28%, no sharp cut-off; inactive means mostly below about 43%
Marburg entry inh = qHTS for inhibitors of binding or entry into cells for Marburg Virus; Marburg virus pseudotyped entry inhibition, cell reporter; Potency, µM (series often up to 37.8 µM), most hits filed as inhibitors; 1.8% of 300,000 active; AID 540276, 2011; calls by dose curve; tested in HEK293 cells
CHX counter = Cycloheximide Counterscreen for Small Molecule Inhibitors of Shiga Toxin. max response, %. 12% of 300,000 active. cell reporter, cycloheximide protein synthesis inhibition counterscreen. AID 2314, 2010; in the data active means max response mostly above about 13%, no sharp cut-off; inactive means mostly below about 14%; further: read at 38.3 µM for the half of the compounds with a filed dose
LASV entry inh = qHTS for Inhibitors of binding or entry into cells for Lassa Virus; Lassa virus pseudotype entry inhibition, cell reporter; Potency, µM (titrated, usually from 37.9 µM), actives largely listed as inhibitors; 1.2% of 300,000 active; calls by dose curve; tested in HEK293 cells; further: nearly all actives have a fitted effect of over 50% in size
Numbers stand for hits; - = inactive; ? = inconclusive; . = not tested or not shown; + = active, no number.

SMILES | Shiga toxin inh | Marburg entry inh | CHX counter | LASV entry inh
Cc1cccc(C(=O)Nc2cccc(Br)c2)c1[N+](=O)[O-] | - | . | 9.3 | .
C=CCOc1c(CNc2cccc(C(=O)O)c2)cccc1OC | 71 | ? | 37 | ?
O=C1/C(=C/c2ccc(O)cc2)CCc2ccc([N+](=O)[O-])cc21 | - | - | - | -
CCOc1ccc2[nH]c3c(NCCOC)ncnc3c2c1 | 67 | . | 29 | .
O=C(Nc1nc(-c2ccccc2)cs1)c1cccc([N+](=O)[O-])c1C(=O)O | - | ? | - | -
O=C(COC(=O)C1C2CC3OC(=O)C1C3C2)Nc1ccccc1 (stereo not given) | - | - | 16 | -
CNc1nc(N/N=C/c2ccc([N+](=O)[O-])cc2)nc(Nc2ccccc2)n1 | - | ? | - | -
Cc1ccc(OCC(=O)Nc2c(Cl)ccc3nsnc23)cc1C | . | - | . | -
Cc1ccc(S(=O)(=O)NCC(=O)OCc2csc(-c3ccccc3)n2)cc1 | - | - | 15 | -
COc1ccc(C(=O)N2CCCCCC2)cc1OC1CCN(C(C)C)CC1 | - | - | - | -
NC(=O)c1ccc2nc(-c3ccccc3)c(-c3ccccc3)nc2c1 | - | . | - | .
CC(C)C(=O)N[C@@H]1CCCN1C(=O)C=Cc1ccccc1 | . | - | . | -
Cc1cccc(NS(=O)(=O)c2ccc(C(=O)NCC3(N4CCCCC4)CCCCC3)cc2)c1C | . | 11.2µM | . | ?
Cc1cccc(C(=O)N2c3ccccc3C(=O)OC2c2ccc3c(c2)OCO3)c1 (stereo not given) | - | - | 21.4 | -
CCc1cc2c(nc1CC)CCN(CC/C(C)=N/OC[C@@H](O)[C@H]1O[C@@H]3OC(C)(C)O[C@@H]3[C@H]1O)C2 | . | - | . | .
CCc1ccc2[nH]c(C(=O)Nc3ccc4c(c3)OCO4)cc2c1 | - | - | 19.3 | -
Cc1cc(-n2c(C)cc(C(=O)CSc3nnnn3-c3ccc(Cl)cc3)c2C)no1 | - | ? | - | ?
CN(C)c1ccc(-c2nnn(CC(=O)NCc3ccc4c(c3)OCO4)n2)cc1 | - | ? | 28 | -
Cc1ccc(NC(=S)NCc2ccccc2)cc1C | . | - | . | -
COc1ccc(-c2nc(C#N)c(NCc3ccc(F)cc3)o2)cc1OC | - | - | 24 | -
COc1ccc(-c2cn(-c3ccccc3)c(=S)[nH]2)cc1OC | 75 | . | 25 | .
COc1cccc(/C=N/NC(=O)C(=O)N2CCCC2)c1O | + | - | 60.9 | -
Cc1cccc(C(=O)Oc2c(Br)cc(Br)cc2/C=N/NC(=O)c2ccncc2)c1 | - | ? | - | -
O=C(Cn1cccn1)N1CCCC(N2CCN(c3ccccc3F)CC2)C1 (stereo not given) | - | - | - | -
CCCCn1c(-c2ccccc2)cnc1SCC(=O)NCCc1ccc(OC)c(OC)c1 | 131.8 | ? | 20.5 | ?
SMILES | Shiga toxin inh | Marburg entry inh | CHX counter | LASV entry inh
Cc1nn2c(-c3cccc(NC(=O)CSc4nc5ccccc5o4)c3)nnc2c2ccccc12 | - | ? | 14 | ?
COc1ccc(C(=O)NC2CCSc3ccccc32)cc1F (stereo not given) | - | - | 13 | -
CN1CC(=O)N(CC(=O)Nc2cc(Cl)cc(Cl)c2)C1=O | - | . | - | .
O=C(O)c1cc(N/N=C/c2ccc(-c3ccc(F)cc3)o2)ccc1Cl | 152 | ? | 46 | -
O=C(NCc1ccc(Cl)cc1)c1ccc2ccccc2n1 | - | - | 19.8 | ?
CSCCC(NC(=O)c1ccc([N+](=O)[O-])cc1Cl)C(=O)OC1CCCCC1=O (stereo not given) | - | ? | - | -
CC(=O)NCCc1ccc(C(=O)Cn2cnc3ccccc3c2=O)cc1 | 78.2 | - | 79.4 | -
O=C(NC(Cc1c[nH]c2ccccc12)C(=O)Nc1ccc(F)c([N+](=O)[O-])c1)c1cccs1 (stereo not given) | - | 0.79µM | - | 0.58µM
Nc1nc(SCc2cccnc2)c2ncn(C3OC(CO)C(O)C3O)c2n1 (stereo not given) | . | - | . | -
CCOC(=O)c1[nH]c2ccc(OC)cc2c1NC(=O)c1cccc(OC)c1 | - | ? | - | ?
OCCN(/C=N/c1nc(-c2ccc(Br)cc2)cs1)CCO | 64 | - | 30 | -
COc1ccccc1CC(=O)Nc1ccc2nc(Nc3cccc(Cl)c3)cc(C)c2c1 | . | . | . | 3.16µM
Cc1ccsc1/C=N/NC(=O)Cc1cccn1C | - | ? | 21.3 | -
O=C(NC1CCCC1)c1ccc2c(=O)n(Cc3ccccc3)c(SCc3cccc([N+](=O)[O-])c3)nc2c1 | . | . | . | -
COC(=O)/C=C1/SC(=NC(=O)c2cccc([N+](=O)[O-])c2)NC1=O | - | ? | - | -
CCOC(=O)c1ccccc1NC(=O)CSc1cn(CC(=O)N2CCCCC2)c2ccccc12 | . | . | . | -
COc1ccc2cc(C(=O)C3CCCN(C(=O)c4cccnc4)C3)ccc2c1 (stereo not given) | - | ? | - | ?
CCN(CC)C(=O)CSc1nnc(-c2c[nH]c3ccccc23)o1 | . | . | 40.1 | .
Cc1cc(Cl)ccc1N(CC(=O)NCCSCc1ccco1)S(C)(=O)=O | - | ? | - | -
O=C(/C=C/c1ccc(F)cc1)c1ccccc1Br | - | - | 19.9 | ?
O=C(O)c1ccc(CSc2nnc(-c3ccco3)o2)cc1 | - | . | - | .
CC1CCC(=NNC(=O)Cc2ccccc2)CC1 (stereo not given) | - | - | 14 | -
O=C(COC(=O)Cc1ccccc1F)Nc1ccc(SC(F)F)cc1 | - | ? | - | -
O=C(CCCC(=O)c1ccccc1)Nc1ccc(F)cc1 | - | - | - | -
COc1ccc(/C=N/NC(=O)c2cccc(Br)c2)cc1Cn1cc(Cl)cn1 | - | 7.1µM | - | ?
SMILES | Shiga toxin inh | Marburg entry inh | CHX counter | LASV entry inh
COc1ccc(Cl)cc1NC(=O)CSc1nc(=O)[nH]c2c1CCC2 | - | . | - | -
COc1ccc2nc(/N=C(\N)NC(=O)C(C)(C)C)nc(C)c2c1 | 41.5 | - | 30.3 | -
CCOCCCN(C)C1CCN(C(=O)c2oc3ccccc3c2NC(=O)COc2ccc(F)cc2)CC1 | - | ? | - | ?
O=C1CC(c2ccco2)Sc2nc3ccccc3n21 (stereo not given) | 82 | ? | 36 | -
Cn1nc2sc3ccccc3n2c(=O)c1=O | - | ? | - | -
Clc1cccc(Cl)c1CSc1nnc(/C=C/c2ccccc2)o1 | - | - | - | -
CCN1CCN(c2ccc(NC(=O)Cc3ccccc3)cc2)CC1 | 67 | - | 15 | -
Cc1ccccc1NC(=O)c1cccc(C(F)(F)F)c1 | - | - | - | -
CCC(C(=O)NCCc1cc(OC)ccc1OC)n1nc(C)c2sc3ccccc3c2c1=O (stereo not given) | . | - | . | -
COc1ccc(C(=O)NCc2nc3ccccc3[nH]2)cc1OC | - | . | - | .
O=C(O)Cc1sc(-c2ccccc2Cl)nc1-c1ccccc1 | - | - | - | -
Cc1ccc(Nc2nc3ccccc3o2)cc1F | - | ? | 38.1 | -
COc1ccc(COC(=O)N/N=C/c2cccs2)cc1 | 49.1 | . | 24.7 | .
O=C(Nc1c(C(=O)N2CCOCC2)oc2ccccc12)c1ccccc1Cl | - | - | - | ?
C=CCOc1c(CNc2cccc(C(=O)O)c2)cccc1OCC | - | - | - | -
Cc1occc1C(=O)N/N=C/c1ccc(-c2ccccc2)cc1 | 75 | ? | 37 | 7.9µM
CC12COC3(C(=O)NCCc4ccccc4)CC1CCC32C (stereo not given) | 56.0 | ? | 50.4 | -
COc1ccc2c(c1)CCc1c(C(=O)NCCc3ccc(OC)c(OC)c3)noc1-2 | - | - | - | -
Cc1ccc(N=Cc2c(O)c3ccccc3oc2=O)c(C)c1 | - | . | 30 | .
O=C(c1ccco1)N1CCN(c2ncnc3c2oc2ccccc23)CC1 | 63.4 | ? | 41.1 | ?

Screening results from PubChem.
